The source of these data is PubChem BioAssay.

The structures appear in SMILES notation. Active and inactive are the calls of the source. Unless noted, how the calls were made is not given here.

Assay [1] in a line: compounds binding Alexa647 anti-His antibody – biochemical, small-molecule microarray, 635 nm fluorescence, artefact control for SMM control protein annotation, primary screen (AID 1128).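 Further: score merges feature fluorescence with signal-to-noise for each printed compound spot.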 The settings on record: higher = more signal.
Assay [2] relates to Human papillomavirus type 1a E7 protein (residues 1-88). The assay is described as follows: HPV1a E7 small-molecule binders, primary screen, biochemical, small-molecule microarray, residues 1-88, 635 nm (AID 1129). The settings on record: small-molecule microarray binding, fluorescence 635 nm; higher = more signal.
Assay [3] has as its target Focal adhesion kinase 1 (Homo sapiens) (UniProt Q05397). Kind of assay: PTK2 protein binding on printed compound slides – biochemical, small-molecule microarray, 635/667 nm fluorescence, BSA, DTT, primary screen (AID 1130).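 Further: composite of spot emission at 667 nm and signal to noise over triplicate slides.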 The settings on record: 635 nm fluorescence, higher = more signal.
In assay [4] the test system is Fibrinogen (Alexa647-labelled). The assay is described as follows: Alexa647-fibrinogen binding to printed small molecules – biochemical, small-molecule microarray, 635/667 nm fluorescence, artefact control for SMM control-protein annotation, profiling panel (AID 1131).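 Further: z-score merges 667 nm fluorescence with per-spot signal-to-noise over triplicate slides.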 The settings on record: fibrinogen-A647 binding fluorescence, higher = more signal.
Assay [5] addresses Follistatin (Homo sapiens) (UniProt P19883). Kind of assay: FST protein binding to printed compounds – biochemical, small-molecule microarray, 635/667 nm fluorescence, primary screen (AID 1132). The settings on record: 635 nm fluorescence, higher = more signal.
For assay [6], the target named is Fibroblast growth factor 2 (Homo sapiens) (UniProt P09038). The assay is described as follows: basic fibroblast growth factor binding to printed compounds – biochemical, small-molecule microarray, 635/667 nm fluorescence, primary screen (AID 1133). The settings on record: FGF2, fluorescence 635/667, higher = more signal.
The nature of assay [7]: JC-1 mitochondrial potential readout, lung cancer cells – cell-based, A549, JC-1 fluorescence, basal, 24 h, 100 nL, profiling panel (AID 1138).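 Further: A549 lung adenocarcinoma cells under basal conditions with no added stimulus; test concentration not given here.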 The settings on record: higher = more signal.
Another assay has as its system Lefty1. Kind of assay: Lefty1 protein binding to printed compounds – biochemical, small-molecule microarray, 635/667 nm fluorescence, primary screen (AID 1139). As to conditions: fluorescence 635/667, higher = more signal.
Assay [8] has as its system wheat germ agglutinin (Triticum aestivum), Alexa647-labelled. Kind of assay: Alexa647-WGA lectin binding to printed small molecules – biochemical, small-molecule microarray, 635/667 nm fluorescence, artefact control for SMM control-protein annotation, profiling panel (AID 1140).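 Further: score merges 667 nm feature emission with signal to noise over triplicate slides.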 As to conditions: WGA-A647 binding, 635 nm fluorescence, higher = more signal.
The target in assay [9] is Luciferin 4-monooxygenase (Photinus pyralis) (UniProt P08659). Kind of assay: inhibition of purified Photinus pyralis luciferase – biochemical, luminescence, purified enzyme, 2006 set, primary screen (AID 1141).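 Further: cell-free assay with purified firefly luciferase at 100 ng per well in PBS; test concentration not given here.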 The settings on record: purified firefly luciferase, SteadyGlo luminescence, 30 min; higher = more signal, called active from +8 up or from −8 down.
The test system of assay [10] is Wnt5a (protein binding on small-molecule microarray). Kind of assay: small molecules binding Wnt5a protein – biophysical, small-molecule microarray, 635/667 nm fluorescence, primary screen (AID 1142).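 Further: fluorescence read at 667 nm with signal to noise per printed feature.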 As to conditions: 635 nm fluorescence, higher = more signal.
Assay [11] in a line: ATP-based viability of Huh7 replicon cells – cell-based, CellTiter-Glo luminescence, basal, 48 h, cytotoxicity control for HCV replication inhibitor project, primary screen (AID 1143).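 Further: Huh7 hepatoma cells carrying a hepatitis C replication reporter with no stimulus; test concentration not given here.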 The settings on record: higher = more signal, called active from +8 up or from −8 down. A general note: Replicon systems follow genome replication, usually without infectious particles.
Assay [12] is described as follows: Pseudomonas biofilm growth suppression – PAO1 strain, BacTiter-Glo luminescence, LB-PBS, primary screen (AID 1144). The settings on record: P. aeruginosa PAO1 biofilm, 12 h, higher = more signal.
The nature of assay [13]: basal CRE-LacZ reporter activity in PC12 – cell-based, unstimulated, primary screen (AID 1145). As to conditions: no forskolin, luminescence, 4.5 h, higher = more signal, called active from +8 up or from −8 down.
Assay [14] in a line: forskolin-driven CRE-LacZ activity in PC12 – cell-based, CRE-LacZ reporter, forskolin-stimulated, primary screen (AID 1146).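 Further: PC12 cells with 6xCRE LacZ reporter stimulated by forskolin 10 µM; beta-galactosidase reporter signal reflecting CREB driven transcription.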 As to conditions: luminescence, 4.5 h, higher = more signal, called active from +8 up or from −8 down.
Assay [15] deals with Streptavidin (Streptomyces avidinii) (UniProt P22629). Kind of assay: compounds binding control protein streptavidin – biophysical, small-molecule microarray, 635/667 nm fluorescence, artefact control for SMM compound annotation, primary screen (AID 1147).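 Further: signal reflects streptavidin binding to arrayed compounds as a control protein.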 As to conditions: higher = more signal.
Assay [16] can be described thus: probe aInhba binding on compound microarray – biochemical, small-molecule microarray, 635/667 nm fluorescence, primary screen (AID 1148).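 Further: score merges 667nm spot fluorescence with signal-to-noise for antibody binding to printed compounds.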 The settings on record: higher = more signal.
The target of assay [17] is Torsin-1A (Homo sapiens) (UniProt O14656). Kind of assay: TOR1A wild-type binding on microarray – cell lysate, small-molecule microarray, lysate, 635/667 nm, primary screen (AID 1149). As to conditions: COS7 hTOR1A-WT lysate, 635 nm fluorescence, higher = more signal.
Assay [18] shares this target. The assay is described as follows: torsin A mutant lysate binding on microarrays – cell lysate, small-molecule microarray, COS7 lysate, 635/667 nm fluorescence, primary screen (AID 1150).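 Further: score pools 667 nm emission and signal to noise measuring lysate protein binding.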 The settings on record: COS7 hTOR1A mutant lysate, 635 nm fluorescence, higher = more signal.
Assay [19] concerns Sonic hedgehog protein (Shh). The assay is described as follows: Sonic hedgehog microarray binding compounds – biochemical, small-molecule microarray, 635/667 nm fluorescence, primary screen (AID 1151).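 Further: Shh protein binding to compounds spotted on small-molecule microarray slides; score combines spot fluorescence intensity with signal-to-noise across triplicate slides.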 As to conditions: 635 nm fluorescence, higher = more signal.

Follistatin (Homo sapiens), sequence (P19883 whole entry, looked up): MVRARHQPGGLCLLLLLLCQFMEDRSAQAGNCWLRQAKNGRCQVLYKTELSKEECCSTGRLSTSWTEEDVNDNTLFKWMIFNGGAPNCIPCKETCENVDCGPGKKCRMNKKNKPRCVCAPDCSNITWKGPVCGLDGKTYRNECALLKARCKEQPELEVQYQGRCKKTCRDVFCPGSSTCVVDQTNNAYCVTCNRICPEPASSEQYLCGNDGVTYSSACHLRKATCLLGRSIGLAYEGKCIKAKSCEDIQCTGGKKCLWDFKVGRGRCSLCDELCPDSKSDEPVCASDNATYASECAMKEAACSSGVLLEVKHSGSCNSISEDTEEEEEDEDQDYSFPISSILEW
Streptavidin (Streptomyces avidinii), sequence (P22629 whole entry, looked up): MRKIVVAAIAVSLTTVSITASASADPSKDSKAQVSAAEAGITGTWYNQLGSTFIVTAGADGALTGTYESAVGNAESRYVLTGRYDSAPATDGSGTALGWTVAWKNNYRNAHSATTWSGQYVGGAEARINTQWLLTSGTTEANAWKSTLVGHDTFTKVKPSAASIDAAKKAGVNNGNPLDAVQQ
Luciferin 4-monooxygenase (Photinus pyralis), sequence (P08659 whole entry, looked up): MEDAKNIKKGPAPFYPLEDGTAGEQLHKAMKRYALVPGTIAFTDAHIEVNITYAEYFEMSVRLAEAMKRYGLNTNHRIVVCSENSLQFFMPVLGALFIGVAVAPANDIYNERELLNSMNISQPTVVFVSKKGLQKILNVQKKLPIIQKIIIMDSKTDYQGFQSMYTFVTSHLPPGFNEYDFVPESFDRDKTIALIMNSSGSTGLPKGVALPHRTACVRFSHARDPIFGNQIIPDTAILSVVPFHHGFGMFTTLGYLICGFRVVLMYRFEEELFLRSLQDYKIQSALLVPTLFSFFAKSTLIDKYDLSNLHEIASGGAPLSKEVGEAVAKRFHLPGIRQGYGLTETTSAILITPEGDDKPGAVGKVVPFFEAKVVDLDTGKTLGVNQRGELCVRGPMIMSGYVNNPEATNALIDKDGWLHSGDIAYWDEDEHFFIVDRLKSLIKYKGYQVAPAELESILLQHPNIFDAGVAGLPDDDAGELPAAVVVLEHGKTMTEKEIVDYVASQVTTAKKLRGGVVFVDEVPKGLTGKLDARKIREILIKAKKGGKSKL
Fibroblast growth factor 2 (Homo sapiens), sequence (P09038 whole entry, looked up): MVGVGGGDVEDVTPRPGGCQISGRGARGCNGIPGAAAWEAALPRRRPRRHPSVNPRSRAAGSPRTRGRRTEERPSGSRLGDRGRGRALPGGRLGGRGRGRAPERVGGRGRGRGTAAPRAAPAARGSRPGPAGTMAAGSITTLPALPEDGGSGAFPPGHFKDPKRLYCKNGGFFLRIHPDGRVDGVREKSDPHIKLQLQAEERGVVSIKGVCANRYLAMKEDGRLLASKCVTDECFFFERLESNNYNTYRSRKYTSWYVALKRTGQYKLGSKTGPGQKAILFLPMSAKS
Focal adhesion kinase 1 (Homo sapiens), sequence (Q05397 whole entry, looked up): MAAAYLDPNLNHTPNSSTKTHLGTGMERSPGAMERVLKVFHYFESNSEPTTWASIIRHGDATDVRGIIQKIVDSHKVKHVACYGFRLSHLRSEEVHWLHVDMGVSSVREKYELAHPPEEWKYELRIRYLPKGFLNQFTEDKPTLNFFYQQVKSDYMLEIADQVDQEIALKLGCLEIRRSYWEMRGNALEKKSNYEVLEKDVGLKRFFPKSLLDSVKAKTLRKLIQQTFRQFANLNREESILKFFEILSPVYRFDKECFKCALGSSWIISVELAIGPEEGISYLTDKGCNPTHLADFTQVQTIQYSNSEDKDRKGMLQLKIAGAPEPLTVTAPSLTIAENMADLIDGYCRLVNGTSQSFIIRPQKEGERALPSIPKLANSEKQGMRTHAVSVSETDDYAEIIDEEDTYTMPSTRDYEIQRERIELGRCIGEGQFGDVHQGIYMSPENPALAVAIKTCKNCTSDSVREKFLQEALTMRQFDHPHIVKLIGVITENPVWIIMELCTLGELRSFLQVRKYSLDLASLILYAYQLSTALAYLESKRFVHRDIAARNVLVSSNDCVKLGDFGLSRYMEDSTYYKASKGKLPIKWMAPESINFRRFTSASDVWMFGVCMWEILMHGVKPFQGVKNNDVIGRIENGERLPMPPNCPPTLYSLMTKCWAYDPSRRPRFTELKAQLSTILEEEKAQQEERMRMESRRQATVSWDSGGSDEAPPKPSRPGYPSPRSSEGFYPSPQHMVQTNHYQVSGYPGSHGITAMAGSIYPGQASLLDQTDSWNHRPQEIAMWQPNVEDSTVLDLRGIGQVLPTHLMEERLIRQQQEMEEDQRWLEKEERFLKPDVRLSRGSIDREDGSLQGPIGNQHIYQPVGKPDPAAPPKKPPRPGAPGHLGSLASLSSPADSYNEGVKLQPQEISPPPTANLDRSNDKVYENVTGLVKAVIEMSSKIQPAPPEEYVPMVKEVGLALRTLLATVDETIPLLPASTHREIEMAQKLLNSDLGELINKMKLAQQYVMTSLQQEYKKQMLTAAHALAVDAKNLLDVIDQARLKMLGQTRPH
Torsin-1A (Homo sapiens), sequence (O14656 whole entry, looked up): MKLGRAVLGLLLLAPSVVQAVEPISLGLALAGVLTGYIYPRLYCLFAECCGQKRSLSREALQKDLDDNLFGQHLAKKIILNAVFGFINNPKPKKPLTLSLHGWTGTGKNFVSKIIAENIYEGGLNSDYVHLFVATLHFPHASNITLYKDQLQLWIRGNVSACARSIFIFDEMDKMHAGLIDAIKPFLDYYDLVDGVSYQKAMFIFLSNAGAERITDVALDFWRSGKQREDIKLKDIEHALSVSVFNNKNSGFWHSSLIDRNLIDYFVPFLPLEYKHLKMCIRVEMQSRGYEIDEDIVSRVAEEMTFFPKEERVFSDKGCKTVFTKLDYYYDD

Turning to `O=C1CCCC(C2=CCCCC2=O)C1` (stereo not given), the composite z-score in assay [1] was -0.496; in assay [2], -0.624; in [3] it was 0.26; in [4], -0.67; in assay [5] it was 1.01; in assay [6], 0.567. Moreover, the composite z-score in the assay with Lefty1 is 1.02; in assay [8], -0.397; in [10], 0.18; in assay [15], -0.15; in assay [16], -0.0288; with Torsin-1A (Homo sapiens) [17], 0.217. For the same molecule, the figures for the composite z-score (in the assay with Torsin-1A (Homo sapiens) [18]; in assay [19]) were 0.37 and 0.626, respectively. The z-score is 0.475 in assay [7]; -0.242 (inactive) in assay [9]; 0.211 (inactive) in assay [11]; 0.0656 (inactive) in [12]; 0.019 (inactive) in [13]; -0.222 (inactive) in assay [14].
As to `CC(CCN1CCCCc2nc(C)c(C)cc21)=NOC[C@@H](O)COCc1ccco1`, the composite z-score is 0.111 in assay [1]; -0.91 in assay [2]; 0.0817 in assay [3]; -0.426 in assay [4]; 1.42 in [5]; 1.98 in assay [6]. The composite z-score was 1.68 in the assay on Lefty1; -0.466 in [8]; 0.59 in [10]; -0.555 in assay [15]; -0.15 in assay [16]; 3.74 with Torsin-1A (Homo sapiens) [17]. In addition, the results for the composite z-score (with Torsin-1A (Homo sapiens) [18]; in assay [19]) were 3.23 and 2.31, respectively. For the same molecule, the z-score in assay [7] was 0.143; in assay [9] it was 0.357 (inactive); in assay [11] it was 0.159 (inactive); in assay [12], 0.676 (inactive); in assay [13] it was 0.662 (inactive); in assay [14], 0.758 (inactive).
For the molecule `CCOC(=O)CCN1C(=O)[C@H]2[C@H]3[C@H](O)[C@H](O)CC(=NOCC(C)C)[C@H]3CC[C@H]2C1=O`, the composite z-score is -0.0537 in assay [1]; -0.204 in assay [2]; -0.0454 in assay [3]; 0.416 in assay [4]; -0.143 in [5]; -0.0435 in [6]. Moreover, the composite z-score in the assay on Lefty1 was -0.0892; in assay [8], 0.293; in [10], 0.0106; in assay [15] it was -0.0341; in [16], -0.159; in the assay with Torsin-1A (Homo sapiens) [17], 0.47. For the same molecule, the figures for the composite z-score (with Torsin-1A (Homo sapiens) [18]; in assay [19]) were -0.5 and -0.249, respectively. Besides, the z-score was 0.46 in [7]; -0.562 (inactive) in assay [9]; 0.0793 (inactive) in [11]; 0.256 (inactive) in assay [12]; -0.0187 (inactive) in assay [13]; 0.357 (inactive) in [14].
Consider `CC=CC1=C(CO)C(=O)[C@@H]2O[C@@H]2C1=O`, for which the composite z-score in assay [1] was 0.366; in assay [2], -0.385; in assay [3], -0.681; in [4], -0.328; in [5], 1.44; in [6], 1.89. The composite z-score with Lefty1 was 1.34; in assay [8], -0.173; in assay [10], 0.189; in assay [15], -0.842; in assay [16] it was -0.128; in the assay with Torsin-1A (Homo sapiens) [17], 0.0039. For the same molecule, the composite z-score in the assay with Torsin-1A (Homo sapiens) [18] was -0.579; in [19], 1.72. The z-score in assay [7] is -1.06; in assay [9], -0.78 (inactive); in assay [11] it was -1.02 (inactive); in assay [12], -0.36 (inactive); in assay [13] it was 0.0178 (inactive); in [14] it was 3.64 (inactive).
Regarding `CC(=O)OC[C@H]1O[C@H](C#Cc2ccccc2)C=C[C@@H]1OC(C)=O`, the composite z-score in assay [1] is -0.223; in assay [2], 0.262; in assay [3], -0.203; in assay [4], 0.81; in assay [5] it was 0.272; in [6], 0.271. Also, the composite z-score in the assay on Lefty1 was 0.517; in assay [8], -0.361; in assay [10], -0.118; in [15] it was 0.0752; in assay [16], -0.182; with Torsin-1A (Homo sapiens) [17], 0.398. Further, the composite z-score with Torsin-1A (Homo sapiens) [18] is -0.0454; in assay [19], 0.337. The z-score in assay [7] is 0.277; in assay [9] it was -2.26 (inactive); in assay [11], -2.96 (inactive); in assay [12] it was 0.908 (inactive); in assay [13], -0.256 (inactive); in assay [14], 3.76 (inactive).
